The results in this text go back to ChEMBL document CHEMBL3988442, “University of Dundee, Small-Polar-MMV Screening Library” (2021).

Each structure is given as a SMILES string. For some of these results: Entries with a potency or affinity are not part of this list.

Common to all, as to design: scale not given: direction of the effect not stated beside the values
The target in test [1] is Protein translocase subunit SecA (Escherichia coli (strain K12)) (UniProt P10408). In words: Assay to Identify E. coli SecA ATPase Inhibitors. It counts as functional. The conditions noted are these: 30 µM.
The target of test [2] is T1, Ubiquitin-activating enzyme e1, putative (Leishmania donovani (strain BPK282A1)) (UniProt E9BSI1).
T1 sequence (whole entry): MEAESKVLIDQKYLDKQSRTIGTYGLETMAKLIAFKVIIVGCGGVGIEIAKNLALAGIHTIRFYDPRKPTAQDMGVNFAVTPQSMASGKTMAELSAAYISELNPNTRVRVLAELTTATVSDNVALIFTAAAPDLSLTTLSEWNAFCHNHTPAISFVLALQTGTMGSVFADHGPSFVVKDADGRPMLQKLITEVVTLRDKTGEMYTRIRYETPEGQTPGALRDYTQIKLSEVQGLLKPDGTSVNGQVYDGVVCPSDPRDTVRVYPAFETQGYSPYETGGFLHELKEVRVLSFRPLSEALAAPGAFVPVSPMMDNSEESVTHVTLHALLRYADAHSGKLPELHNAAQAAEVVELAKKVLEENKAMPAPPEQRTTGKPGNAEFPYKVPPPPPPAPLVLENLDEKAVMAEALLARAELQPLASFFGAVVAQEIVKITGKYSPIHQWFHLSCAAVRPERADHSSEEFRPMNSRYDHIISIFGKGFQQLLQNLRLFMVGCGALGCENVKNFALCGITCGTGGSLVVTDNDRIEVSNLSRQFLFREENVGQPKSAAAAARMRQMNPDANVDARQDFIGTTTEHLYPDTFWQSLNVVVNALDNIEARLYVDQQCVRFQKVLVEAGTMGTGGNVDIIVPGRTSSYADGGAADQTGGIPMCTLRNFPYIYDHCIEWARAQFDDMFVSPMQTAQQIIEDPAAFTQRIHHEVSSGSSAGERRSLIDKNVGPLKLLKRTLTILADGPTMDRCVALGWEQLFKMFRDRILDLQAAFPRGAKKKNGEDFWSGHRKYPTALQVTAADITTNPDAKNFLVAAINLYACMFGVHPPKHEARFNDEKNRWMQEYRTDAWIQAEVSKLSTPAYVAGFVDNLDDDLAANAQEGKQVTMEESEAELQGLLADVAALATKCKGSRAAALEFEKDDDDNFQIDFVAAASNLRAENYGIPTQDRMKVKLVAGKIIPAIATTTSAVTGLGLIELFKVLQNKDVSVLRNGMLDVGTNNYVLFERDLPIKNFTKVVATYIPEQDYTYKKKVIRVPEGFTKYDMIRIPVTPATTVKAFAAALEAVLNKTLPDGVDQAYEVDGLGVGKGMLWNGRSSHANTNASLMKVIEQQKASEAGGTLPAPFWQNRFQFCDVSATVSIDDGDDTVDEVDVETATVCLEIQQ
In words: Leishmania donovani Ubiquitin Activating Enzyme (LdE1). The class given is functional. The conditions noted are these: 30 µM.

Test [3] concerns the target AMP-activated protein kinase, AMPK (Homo sapiens) (UniProt P54646+O43741+P54619+Q9UGJ0+Q9Y478+Q13131+Q9UGI9). Put plainly: AMP-dependent Kinase enzyme assay. An in vitro enzyme assay that detects ADP turnover that is directly proportional to AMPK activity. This uses naive AMPK that is activated during the assay with MK-8722. The class given is functional. The following applies: 30 µM.

Test [4] addresses Sialic acid-binding Ig-like lectin 9 (Homo sapiens) (UniProt Q9Y336). Put plainly: Hs-Siglec9 ALPHAscreen SOP 20170721. The following applies: 10 µM.
The subject of test [5] is Trypanosoma cruzi. In words: Trypanosoma cruzi phosphomannomutase and mannose-1-phosphate guanylyltransferase assay. The class given is functional. The conditions noted are these: 10 µM.
The target of test [6] is T2, Arginase-2, mitochondrial (Homo sapiens) (UniProt P78540).
T2 sequence (whole entry): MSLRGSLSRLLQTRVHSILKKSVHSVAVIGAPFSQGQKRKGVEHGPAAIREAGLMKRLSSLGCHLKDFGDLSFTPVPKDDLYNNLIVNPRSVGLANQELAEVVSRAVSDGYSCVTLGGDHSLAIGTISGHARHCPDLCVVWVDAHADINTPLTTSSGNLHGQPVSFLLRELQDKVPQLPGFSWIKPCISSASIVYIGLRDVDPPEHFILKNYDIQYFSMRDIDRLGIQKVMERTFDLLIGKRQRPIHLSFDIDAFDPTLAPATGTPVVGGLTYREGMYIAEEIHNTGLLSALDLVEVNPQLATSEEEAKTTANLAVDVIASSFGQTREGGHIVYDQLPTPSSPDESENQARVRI
Put plainly: in vitro enzyme assay to detect the production of urea directly proportional to the activity of Arginase II. Note: in the data most compounds retested in dose-response had high values. The class given is functional. The following applies: 33.3 µM.

The target of test [7] is T3, Proteasome subunit beta (Trypanosoma cruzi) (UniProt O96673).
T3 sequence (whole entry): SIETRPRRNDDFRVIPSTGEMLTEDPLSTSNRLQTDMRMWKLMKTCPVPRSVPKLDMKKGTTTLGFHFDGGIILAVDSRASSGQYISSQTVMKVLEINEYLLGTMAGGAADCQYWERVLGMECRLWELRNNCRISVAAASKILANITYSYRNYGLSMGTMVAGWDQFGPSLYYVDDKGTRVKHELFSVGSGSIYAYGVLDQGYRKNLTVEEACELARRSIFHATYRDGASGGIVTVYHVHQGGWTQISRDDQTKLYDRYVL
Put plainly: Trypanosoma cruzi proteasome chymotrypsin-like activity (TcProtChymo) assay. Note: in the data most compounds retested in dose-response had high values. It counts as functional. The conditions noted are these: 9.37 µM.

For test [8], the species on record is Homo sapiens. Put plainly: To identify inhibition of the IFN signalling (Jak-Stat) pathway via expression of an eGFP reporter gene under the control of an IFN-stimulated response element (ISRE) containing MxA promoter. The class given is functional. The following applies: 30 µM. On the technique in general: In a reporter assay the amount or activity of a reporter protein is the signal.

Test [9] deals with T4, Tyrosyl-tRNA synthetase, putative (Trypanosoma cruzi (strain CL Brener)) (UniProt Q4DSP6).
T4 sequence (whole entry): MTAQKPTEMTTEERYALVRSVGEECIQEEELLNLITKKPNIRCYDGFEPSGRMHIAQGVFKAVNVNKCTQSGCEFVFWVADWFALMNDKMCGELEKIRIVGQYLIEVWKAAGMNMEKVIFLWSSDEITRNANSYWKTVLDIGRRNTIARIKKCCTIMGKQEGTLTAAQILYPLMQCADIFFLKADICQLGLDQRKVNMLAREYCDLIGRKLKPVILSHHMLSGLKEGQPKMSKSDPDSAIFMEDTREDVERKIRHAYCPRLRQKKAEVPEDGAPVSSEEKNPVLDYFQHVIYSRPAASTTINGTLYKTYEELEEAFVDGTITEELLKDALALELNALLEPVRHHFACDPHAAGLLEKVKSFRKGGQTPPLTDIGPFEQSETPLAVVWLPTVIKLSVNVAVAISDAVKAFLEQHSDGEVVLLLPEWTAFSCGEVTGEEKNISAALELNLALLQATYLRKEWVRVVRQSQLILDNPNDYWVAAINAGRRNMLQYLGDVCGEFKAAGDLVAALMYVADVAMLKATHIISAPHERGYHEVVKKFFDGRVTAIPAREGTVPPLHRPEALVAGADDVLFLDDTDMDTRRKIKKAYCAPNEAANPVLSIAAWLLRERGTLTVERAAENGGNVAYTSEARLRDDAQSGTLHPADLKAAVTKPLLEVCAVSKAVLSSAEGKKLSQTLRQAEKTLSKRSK
Put plainly: Trypanosoma cruzi tyrosyl tRNA synthetase (TcYRS) _High Tyrosine SOP. Note: in the data most compounds retested in dose-response had high values. The class given is functional. The following applies: 30 µM.

For test [10], the target named is T4, Tyrosyl-tRNA synthetase, putative (Trypanosoma cruzi (strain CL Brener)). In words: Trypanosoma cruzi tyrosyl tRNA synthetase (TcYRS) SOP. It counts as functional. The conditions noted are these: 30 µM.
For test [11], the target named is Chromo domain-containing protein 1 (Saccharomyces cerevisiae (strain ATCC 204508 / S288c) (Baker's yeast)) (UniProt P32657). In words: ScCHD-1 Enzyme Inhibition Assay. Note: in the data most compounds retested in dose-response had high values. The class given is functional. The following applies: 30 µM.
Chromo domain-containing protein 1 (Saccharomyces cerevisiae (strain ATCC 204508 / S288c) (Baker's yeast)), sequence (P32657 whole entry, the tested form may be a part): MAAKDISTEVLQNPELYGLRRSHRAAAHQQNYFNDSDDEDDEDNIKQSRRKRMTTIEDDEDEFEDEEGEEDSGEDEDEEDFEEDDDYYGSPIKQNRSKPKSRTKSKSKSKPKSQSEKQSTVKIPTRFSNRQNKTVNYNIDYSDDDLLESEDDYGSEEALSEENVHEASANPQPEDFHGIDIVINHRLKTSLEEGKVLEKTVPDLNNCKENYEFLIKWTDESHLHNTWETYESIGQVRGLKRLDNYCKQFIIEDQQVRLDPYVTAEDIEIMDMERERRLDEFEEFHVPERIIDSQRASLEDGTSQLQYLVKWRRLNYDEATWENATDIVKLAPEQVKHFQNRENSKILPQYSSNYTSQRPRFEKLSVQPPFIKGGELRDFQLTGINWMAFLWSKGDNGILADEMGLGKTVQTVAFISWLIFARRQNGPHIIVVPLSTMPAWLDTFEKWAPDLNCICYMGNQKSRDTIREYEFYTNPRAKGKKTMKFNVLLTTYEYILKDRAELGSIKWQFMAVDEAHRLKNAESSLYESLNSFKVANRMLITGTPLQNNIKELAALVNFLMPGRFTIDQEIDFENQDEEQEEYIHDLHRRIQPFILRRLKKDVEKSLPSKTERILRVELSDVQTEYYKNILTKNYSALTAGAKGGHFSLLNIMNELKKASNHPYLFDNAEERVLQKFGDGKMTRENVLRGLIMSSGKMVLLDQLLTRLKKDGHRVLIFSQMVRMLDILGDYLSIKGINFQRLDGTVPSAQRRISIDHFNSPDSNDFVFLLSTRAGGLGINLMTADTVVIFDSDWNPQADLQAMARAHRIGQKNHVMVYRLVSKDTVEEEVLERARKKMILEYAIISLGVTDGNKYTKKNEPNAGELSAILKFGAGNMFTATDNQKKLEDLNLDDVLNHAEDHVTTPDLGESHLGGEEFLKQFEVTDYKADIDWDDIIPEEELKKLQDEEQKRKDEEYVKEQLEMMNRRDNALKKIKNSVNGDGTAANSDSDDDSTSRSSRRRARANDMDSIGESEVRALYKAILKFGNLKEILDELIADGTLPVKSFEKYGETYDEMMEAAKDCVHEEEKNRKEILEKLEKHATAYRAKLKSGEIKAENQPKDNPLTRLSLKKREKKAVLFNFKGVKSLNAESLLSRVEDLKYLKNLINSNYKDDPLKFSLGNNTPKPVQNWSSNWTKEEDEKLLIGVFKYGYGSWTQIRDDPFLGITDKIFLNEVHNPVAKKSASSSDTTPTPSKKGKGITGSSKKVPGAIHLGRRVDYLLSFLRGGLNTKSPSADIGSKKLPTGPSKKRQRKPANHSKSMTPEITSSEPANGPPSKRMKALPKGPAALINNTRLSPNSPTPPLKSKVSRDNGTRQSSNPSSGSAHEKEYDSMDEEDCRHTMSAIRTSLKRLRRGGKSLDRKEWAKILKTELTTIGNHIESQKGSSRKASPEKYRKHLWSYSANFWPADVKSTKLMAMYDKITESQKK

Protein translocase subunit SecA (Escherichia coli (strain K12)), sequence (P10408 whole entry): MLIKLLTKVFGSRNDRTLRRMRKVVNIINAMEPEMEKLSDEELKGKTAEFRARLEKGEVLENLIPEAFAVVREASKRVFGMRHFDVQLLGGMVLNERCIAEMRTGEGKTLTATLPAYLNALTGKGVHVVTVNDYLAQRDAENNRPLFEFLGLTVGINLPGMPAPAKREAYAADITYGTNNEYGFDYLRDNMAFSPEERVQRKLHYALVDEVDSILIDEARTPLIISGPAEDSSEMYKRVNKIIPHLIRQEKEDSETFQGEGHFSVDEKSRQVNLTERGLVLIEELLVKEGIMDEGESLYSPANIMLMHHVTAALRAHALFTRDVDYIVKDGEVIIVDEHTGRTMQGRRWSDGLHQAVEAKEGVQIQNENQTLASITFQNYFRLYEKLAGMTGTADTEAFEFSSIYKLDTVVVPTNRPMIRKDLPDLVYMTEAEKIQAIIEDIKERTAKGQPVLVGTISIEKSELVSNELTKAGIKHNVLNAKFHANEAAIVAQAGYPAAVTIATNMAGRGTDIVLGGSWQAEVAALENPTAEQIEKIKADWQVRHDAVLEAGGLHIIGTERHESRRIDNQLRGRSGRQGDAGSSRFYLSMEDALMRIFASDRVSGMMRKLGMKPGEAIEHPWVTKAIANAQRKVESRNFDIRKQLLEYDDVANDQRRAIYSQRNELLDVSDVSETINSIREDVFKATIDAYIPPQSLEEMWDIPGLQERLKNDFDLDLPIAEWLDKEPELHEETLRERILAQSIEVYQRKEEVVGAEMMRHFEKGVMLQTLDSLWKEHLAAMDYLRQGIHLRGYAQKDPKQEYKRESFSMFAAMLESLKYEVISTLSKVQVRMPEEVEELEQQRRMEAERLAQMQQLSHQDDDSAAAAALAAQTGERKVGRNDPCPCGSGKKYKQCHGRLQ
Sialic acid-binding Ig-like lectin 9 (Homo sapiens), sequence (Q9Y336 whole entry): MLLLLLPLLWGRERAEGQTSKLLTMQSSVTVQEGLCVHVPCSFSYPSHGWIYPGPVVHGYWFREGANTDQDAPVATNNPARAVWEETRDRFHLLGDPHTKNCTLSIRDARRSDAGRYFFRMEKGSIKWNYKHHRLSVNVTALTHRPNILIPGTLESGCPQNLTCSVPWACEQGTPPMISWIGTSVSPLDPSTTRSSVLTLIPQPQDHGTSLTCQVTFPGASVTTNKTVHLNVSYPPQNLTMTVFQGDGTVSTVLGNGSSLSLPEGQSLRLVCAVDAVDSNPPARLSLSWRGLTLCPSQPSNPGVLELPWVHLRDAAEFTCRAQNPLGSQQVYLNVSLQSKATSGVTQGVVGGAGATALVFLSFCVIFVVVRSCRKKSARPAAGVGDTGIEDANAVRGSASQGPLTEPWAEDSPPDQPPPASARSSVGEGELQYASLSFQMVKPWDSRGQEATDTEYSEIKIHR

In the case of `COCC1COCCC12CCN(CCc1ccccc1)CC2` (stereo unspecified), the Percent Effect in test [1] was -4.75%; in test [2], 2.7%; in test [3] it was 0.285%; in test [4], 0.939%; in [5], 6.84%; in [6], -3.33%. Moreover, the Percent Effect was determined as 16.5% in test [7]; 1.25% in [8]; 6.93% in [9]; 8.54% in test [10]; 0.841% in [11].

For the compound `CNc1cc(CCNC(=O)c2cccnc2)nc(-c2ccncc2)n1`, the Percent Effect in [1] is -1.87%; in [2] it was 9.46%; in [3], 12.1%; in test [4], 1.21%; in test [5] it was -6.13%; in test [6], 2.09%. Further, the Percent Effect is 12% in [7]; -0.444% in test [8]; 4.3% in test [9]; 6.49% in [10]; -5.16% in test [11].

In the case of `CCc1nnc2n1CCN(C(=O)c1cc3cc(F)ccc3[nH]1)C2`, the Percent Effect in test [1] is -3.51%; in [2] it was 0%; in test [3], 21%; in [4], 11.1%; in test [5], 4.68%; in test [6], -1.78%. Besides, the Percent Effect in test [7] was 2.37%; in test [8], -24.4%; in [9], 7.77%; in test [10], 24.4%; in [11], -11.3%.

As for `O[C@]1(c2ccccn2)CC[C@@H]2CN(Cc3cccc4ncccc34)C[C@@H]21`, the Percent Effect in test [1] is -4.41%; in test [2], 9.46%; in [3], 11.8%; in test [4], -7.79%; in [5], -1.38%; in test [6], 0.696%. Besides, the Percent Effect in test [7] was 21.4%; in test [8], 21.9%; in test [9], 9.68%; in test [10] it was 9.09%; in [11], -13.1%.

Turning to `Cn1cc(CNCCn2cccn2)c(-c2cccnc2)n1`, the Percent Effect in test [1] was -3.75%; in test [2] it was 0%; in test [3], -3.89%; in [4] it was -4.32%; in test [5], -1.66%; in test [6], 0.744%. Also, the Percent Effect in test [7] is 13.8%; in [8] it was -1.72%; in test [9], -1.07%; in test [10], 1.24%; in test [11], 2.43%.

Consider `CCS(=O)(=O)N1C[C@H]2CCC[C@@]2(COc2ccccn2)C1`, for which the Percent Effect in test [1] was -2.05%; in [2], 12%; in [3] it was -6.57%; in test [4] it was 2.8%; in test [5], -0.393%; in test [6], -6.16%. Further, the Percent Effect in test [7] is 10.5%; in [8] it was 33%; in [9], 2.12%; in [10], 5.13%; in test [11] it was -1.39%.

With `O=C1CO[C@@H]2CN(CC3CCOCC3)C[C@H]2N1CC1CC1`, the Percent Effect in test [1] was -3.37%; in test [2], 10.8%; in test [3] it was 5.33%; in test [4] it was -0.714%; in test [5], -5.18%; in test [6] it was 5.41%. The Percent Effect in test [7] is 20.1%; in test [8], 10.6%; in test [9], 5.41%; in test [10], 17.9%; in test [11] it was 3.58%.

For `O=C(NCCCNCC1CNc2ccnn2C1)c1ccccc1` (stereo unspecified), the Percent Effect in test [1] was 0.663%; in test [2], 2.7%; in [3], -9.29%; in test [4] it was -3.11%; in [5], 0.193%; in test [6] it was 4.29%. Also, the Percent Effect in [7] is 16.6%; in [8] it was 9.18%; in test [9], 5.82%; in test [10], 14.6%; in test [11], -3.29%.

Turning to `O=C(NCCCN1CCCCC1)c1ccc(-n2ccc3ccccc32)s1`, the Percent Effect in [1] is -0.638%; in [2] it was -23.4%; in test [3] it was -0.0111%; in [4], -2.17%; in [5] it was 11.1%; in [6] it was -9.68%. In addition, the Percent Effect in test [7] is 9.4%; in test [8], 22.6%; in [9], -3.17%; in test [10], 1.28%; in test [11] it was 1.91%.

For `Cc1nc(CN2CCCC(NCc3ccsc3)C2)no1` (stereo unspecified), the Percent Effect in test [1] was 1.07%; in [2], 18.2%; in [3], -3.38%; in [4], -6.19%; in [5] it was -7.3%; in test [6], 4.63%. The Percent Effect is 16.1% in test [7]; 20.4% in test [8]; 4.85% in test [9]; 12.2% in [10]; -8.54% in test [11].

For `O=C(Nc1ccccc1F)N1CCN(Cc2noc(C3CC3)n2)CC1`, the Percent Effect in [1] is -1.58%; in test [2], 11.4%; in [3], 5.8%; in test [4], 0.391%; in [5], -2.36%; in test [6], 4.09%. The Percent Effect in test [7] was 8.4%; in test [8], 4.54%; in test [9], 5.21%; in test [10], 20.2%; in [11] it was -23.3%.
